Laboratory results: PubChem BioAssay (NCATS)
Results filed as inconclusive are left out. Activity calls are given as the source filed them. Calls come from the whole dose curve; as a rule, active = well fitted curve in the direction sought with a large enough effect; inconclusive = small, poorly fitted or top-dose-only effect, or another doubt; inactive = no such curve, though single readings can be large or run the other way.

Target: Protein phosphatase 1D (Homo sapiens) (UniProt O15297)
Assay: Rhodamine-PBP qHTS Assay for Modulators of WT P53-Induced Phosphatase 1 (WIP1) (AID 1347425)
Conditions: recombinant WIP1, Rhodamine-PBP phosphate fluorescence, real-time; series mostly up to 57.5 µM
Summary of the method: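 5 nM WIP1 + 10 uM Rh-PBP, 50 mM Tris pH 7.5, 30 mM MgCl2, 1 mM TCEP, 0.1 mM EGTA, BSA; cpds pinned, 1 hr RT; + 10 uM phosphopeptide; fluorescence 1-min reads x 11 min; delta = f1 - f0.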

Chain of Protein phosphatase 1D (Homo sapiens) (O15297 whole entry, looked up): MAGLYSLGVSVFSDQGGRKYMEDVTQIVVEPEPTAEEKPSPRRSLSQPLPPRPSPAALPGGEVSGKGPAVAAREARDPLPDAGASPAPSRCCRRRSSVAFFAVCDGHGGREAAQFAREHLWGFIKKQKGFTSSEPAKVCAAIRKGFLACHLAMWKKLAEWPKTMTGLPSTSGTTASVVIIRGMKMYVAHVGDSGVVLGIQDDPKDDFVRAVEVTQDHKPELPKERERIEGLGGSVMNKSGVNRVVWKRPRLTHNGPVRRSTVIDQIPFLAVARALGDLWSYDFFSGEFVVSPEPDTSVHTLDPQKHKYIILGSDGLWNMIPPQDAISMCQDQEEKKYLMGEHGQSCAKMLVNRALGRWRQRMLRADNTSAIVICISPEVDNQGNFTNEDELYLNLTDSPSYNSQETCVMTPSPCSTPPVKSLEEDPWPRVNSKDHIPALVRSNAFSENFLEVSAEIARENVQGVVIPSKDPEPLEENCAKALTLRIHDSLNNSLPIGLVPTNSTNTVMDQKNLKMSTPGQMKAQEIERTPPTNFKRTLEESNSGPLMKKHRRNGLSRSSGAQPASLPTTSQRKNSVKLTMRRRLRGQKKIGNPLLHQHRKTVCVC

| SMILES | outcome |
| --- | --- |
| N[C@@H](Cc1ccc(N(CCCl)CCCl)cc1)C(=O)O | inactive |
| N[C@@H]1C[C@H]1c1ccccc1 | inactive |
| CCN(C(C)=O)c1cccc(-c2ccnc3c(C#N)cnn23)c1 | inactive |
| O=P1(NCCCl)OCCCN1CCCl (centres undefined) | inactive |
| O=[N+]([O-])c1cc([As](=O)(O)O)ccc1O | inactive |
| CCOP(=S)(OCC)Oc1cc(C)nc(C(C)C)n1 | inactive |
| OCCOc1ccccc1 | inactive |
| C=C1C[C@@H]2[C@H](CC[C@]3(C)C(=O)CC[C@@H]23)[C@@]2(C)C=CC(=O)C=C12 | inactive |
| C[C@]12CCC(=O)C(O)=C1CC[C@@H]1[C@@H]2CC[C@]2(C)C(=O)CC[C@@H]12 | inactive |
| C[C@]12CC[C@H]3[C@@H](CCC4=CC(=O)CC[C@@H]43)[C@@H]1CC[C@@H]2OC(=O)CCc1ccccc1 | inactive |
| Cc1ccc2c(c1)C1CN(C)CCC1N2 (centres undefined) | inactive |
| CN1CCN(C(=O)O[C@H]2c3nccnc3C(=O)N2c2ccc(Cl)cn2)CC1 | inactive |
| C=CCN1CC[C@]23c4c5ccc(O)c4O[C@H]2C(=O)CC[C@@]3(O)[C@H]1C5 | inactive |
| CCOC(=O)C1(c2ccccc2)CCN(CCC(C#N)(c2ccccc2)c2ccccc2)CC1 | inactive |
| CC(C)CC(N(C)C)C1(c2ccc(Cl)cc2)CCC1 (centres undefined) | inactive |
| COc1ccc(Cc2nccc3cc(OC)c(OC)cc23)cc1OC | inactive |
| CCC(C(N)=O)N1CCCC1=O (centres undefined) | inactive |
| FC(F)(F)c1cccc(C2=CCN(CCc3ccc4ccccc4c3)CC2)c1 | inactive |
| Cn1cc(C2=C(c3cn(C4CCN(Cc5ccccn5)CC4)c4ccccc34)C(=O)NC2=O)c2ccccc21 | inactive |
| O=C(O)c1ccc2[nH]cc(CCCCN3CC=C(c4ccccc4)CC3)c2c1 | inactive |
| CC(C)(N)Cc1ccc(Cl)cc1 | inactive |
| Clc1ccc(CCC(Cn2ccnc2)Sc2c(Cl)cccc2Cl)cc1 (centres undefined) | inactive |
| COc1ccc2c(c1OC)CN1CCc3cc4c(cc3C1C2)OCO4 (centres undefined) | inactive |
| CC1NCCOC1c1ccccc1 (centres undefined) | inactive |
| CC[N+](CC)(CC)CC | inactive |
| Clc1cccc(N2CCNCC2)c1 | inactive |
| CCN(CC)CCOC(=O)C(O)(c1ccccc1)c1ccccc1 | inactive |
| C=C1CC[C@@]2(O)[C@H]3Cc4ccc(O)c5c4[C@@]2(CCN3CC2CC2)[C@H]1O5 | inactive |
| CC[N+]1(C)CCCC(OC(=O)C(O)(c2ccccc2)c2ccccc2)C1 (centres undefined) | inactive |
